# Compound activity as filed in PubChem.
# Hits are enriched below; roughly 11% of the tested compounds scored in any of these assays.
# ALOX12 inhib: qHTS Assay for Inhibitors of 12-hLO (12-human lipoxygenase); Polyunsaturated fatty acid lipoxygenase ALOX12 (Homo sapiens), P18054; purified 12-hLO, xylenol orange hydroperoxide absorbance; Potency, µM (series often up to 57.1 µM), for the others: at the highest dose activity change, negative = inhibition, hits mostly inhibitors; 0.12% of 150,000 active; active = well fitted curve in the direction sought with a large enough effect; inconclusive = small, poorly fitted or top-dose-only effect, or another doubt; inactive = no such curve, though single readings can be large; an effect the other way counts as inactive or inconclusive; note: potency is the fitted concentration of half-maximal effect; nearly all actives have a fitted effect of over 55% in size
#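 Lipoxygenase turnover measured by absorbance at 573 and 405 nm after Fe-XO development. Human 12hLO 150 nM, arachidonate 40 uM, pH 7.0 Hepes buffer with detergent; 15 min compound preincubation, 30 min reaction.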
# ALDH1A1 block: qHTS Assay for Inhibitors of Aldehyde Dehydrogenase 1 (ALDH1A1); Aldehyde dehydrogenase 1A1 (Homo sapiens), P00352; AID 1030, 2008; Purified ALDH1A1, NADH fluorescence, propionaldehyde substrate; Potency, µM (titrated, usually from 75.3 µM), inactives show at the top dose activity, negative = inhibition, actives largely listed as inhibitors; 7.3% of 220,000 active;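 note: potency is the fitted concentration of half-maximal effect; plate controls were no enzyme wells and a reference inhibitor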
# Target sequence (P00352 whole entry, looked up): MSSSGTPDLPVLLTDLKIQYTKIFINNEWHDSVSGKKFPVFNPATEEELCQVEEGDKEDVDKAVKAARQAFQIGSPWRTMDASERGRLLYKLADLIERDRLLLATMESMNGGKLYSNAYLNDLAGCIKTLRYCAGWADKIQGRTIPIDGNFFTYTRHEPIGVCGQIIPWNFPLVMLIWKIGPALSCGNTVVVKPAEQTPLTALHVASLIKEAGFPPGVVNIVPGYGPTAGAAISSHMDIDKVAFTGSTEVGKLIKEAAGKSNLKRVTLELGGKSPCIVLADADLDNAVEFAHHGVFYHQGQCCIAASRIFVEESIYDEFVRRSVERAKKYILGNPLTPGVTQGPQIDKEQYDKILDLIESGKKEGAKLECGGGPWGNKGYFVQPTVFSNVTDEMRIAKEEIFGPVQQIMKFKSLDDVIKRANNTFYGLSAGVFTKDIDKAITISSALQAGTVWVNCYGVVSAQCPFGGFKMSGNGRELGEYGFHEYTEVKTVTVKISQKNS
# HPGD block: qHTS Assay for Inhibitors of HPGD (15-Hydroxyprostaglandin Dehydrogenase); purified HPGD, NADH fluorescence kinetic, PGE2 substrate; AID 894, 2007; Potency, µM, for inactives: at the top dose activity change, negative = inhibition, usual class: inhibitors; 15-hydroxyprostaglandin dehydrogenase [NAD(+)] (Homo sapiens), P15428; 4.3% of 150,000 active; note: potency is the fitted concentration of half-maximal effect
# Target sequence (P15428 whole entry, looked up): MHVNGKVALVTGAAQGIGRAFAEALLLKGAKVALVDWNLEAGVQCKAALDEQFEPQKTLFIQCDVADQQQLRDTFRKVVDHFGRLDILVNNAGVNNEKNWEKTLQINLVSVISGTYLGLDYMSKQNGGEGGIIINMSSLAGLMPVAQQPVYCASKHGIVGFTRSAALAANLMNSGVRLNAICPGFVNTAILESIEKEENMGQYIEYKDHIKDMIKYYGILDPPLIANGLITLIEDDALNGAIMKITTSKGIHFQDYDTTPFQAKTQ
#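 20 nM HPGD preincubated 15 min at room temperature with compound in 50 mM Tris-HCl pH 8, 0.01% Tween 20. Started with 1 mM NAD+ and 30 uM prostaglandin E2; NADH fluorescence (360/450 nm) read 5 times over 30-s intervals, last minus first.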
# IMPase Li inh: qHTS Assay for Identifying the Cell-Membrane Permeable IMPase Inhibitors: Potentiation with Lithium; 0.35% of 210,000 active; Potency, µM (series often up to 59.4 µM), without a hit: top-dose activity, negative = IMPase inhibition, actives largely listed as inhibitors; CHO-M1 cells, IP1 TR-FRET (IP-One), carbachol + lithium; active = well fitted curve in the direction sought with a large enough effect; inconclusive = small, poorly fitted or top-dose-only effect, or another doubt; inactive = no such curve, though single readings can be large; an effect the other way counts as inactive or inconclusive;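 note: IP1 builds up when IMPase is blocked and the TR-FRET signal falls; potency is the fitted concentration of half-maximal effect; plate controls were basal vehicle for no effect and high inhibitor control for full effect; nearly all actives have a fitted effect of over 50% in size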
#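 IP1 accumulation measured by competitive TR-FRET in lysed CHO-M1 cells after 30 min compound exposure at 37C, with a small lithium addition to potentiate weak responses. Hill-equation AC50 from ratio and donor-channel data.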
# PNC inhibitor: High Content Assay for Compounds that inhibit the Assembly of the Perinucleolar Compartment; activity change (PNC), negative = inhibition, % at 10 µM; 3.1% of 140,000 active; PC3M PTB-GFP, PNC prevalence imaging, 16 h; stronger effect = lower value;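 active = readout at or below -70, meaning at least 70% loss of cells showing the perinucleolar compartment, a nuclear body marking cancer cells; inconclusive = readout between -30 and a set limit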;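 note: plate controls were DMSO wells for no effect and camptothecin positive control wells for full effect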
#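 PC3M cells stably expressing PTB-GFP, 750–1000 cells/well, treated 16 h at 37 °C with compound (23 nl of library stock), in duplicate. After paraformaldehyde fixation and Hoechst stain, imaged at 20x; PNC prevalence scored by image analysis.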
# IMPase cell inh: qHTS Assay for Identifying the Cell-Membrane Permeable IMPase Inhibitors. inhibition (IP1 accumulation), % at 46.1 µM. Inositol monophosphatase 1 (Rattus norvegicus), P97697. 120,000 tested, under 10 active. CHO-M1 cells, IP1 accumulation, HTRF TR-FRET ratio; active = well fitted curve in the direction sought with a large enough effect in the signal ratio, not every such curve was filed as active; inconclusive = small, poorly fitted or top-dose-only effect, or a change in a side signal; inactive = no such curve, though single readings can be large or run the other way; the % refers to the signal ratio;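 note: cells stimulated with carbachol in lithium chloride buffer; plate controls were DMSO basal wells for no effect and reference inhibitor wells for full effect; higher means more IMPase inhibition seen as more IP1 and lower FRET ratio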
#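 Measured: the HTRF emission ratio (665/620 nm) plus the 620 nm donor channel, each fitted to the Hill equation to give AC50. Cells were CHO-M1 given compounds up to 46 uM and a 30 min carbachol stimulation at 37C.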
# Active calls of the source: *; ? = inconclusive; . = not tested or not shown; [ ] = another dose, or the depositor's remark. Unless noted, calls come from the whole dose curve; as a rule, active = well fitted inhibition curve with a large enough effect (not every such curve was filed as active); inconclusive = small, poorly fitted or top-dose-only effect, or another doubt; inactive = no such curve, though single readings can be large or run the other way. Unless noted, % is set by controls: 0 for no effect and ±100 for the full control effect.
SMILES,ALOX12 inhib,ALDH1A1 block,HPGD block,IMPase Li inh,PNC inhibitor,IMPase cell inh
COC(=O)NC(CC(C)=O)c1cccc(C(F)(F)F)c1 (configuration not stated),.,1.4%[13.5 µM],.,.,.,.
COCCn1c(=O)c(-c2ccccc2)nc2cnc(Nc3cccc(OC)c3)nc21,.,4.6%,.,12.2%,.,.
NCCC[C@@H](CC(=O)N[C@@H]1CCCC[C@H]1C(=O)N[C@H](CC(=O)N[C@@H](CCC(=O)O)CC(=O)O)Cc1c[nH]c2ccccc12)NC(=O)C[C@H](CO)NC(=O)[C@@H]1CCCC[C@H]1N,-2.4%,?,-10.2%,-1.2%,.,.
CCOc1cc(/C=C2\C(=O)ON=C2C)ccc1OCc1ccccc1,8.9%,3.55µM*,7.08µM*,25.1%,42.4,.
CC(C)N(C(=O)CN(C#N)c1nc(N(C)C)nc(N(C)C)n1)c1ccccc1,0.5%,8.91µM*,-6.2%,21.6%[38.3 µM],?,3.7
CCCCN1C(=O)C(=Nc2cccc3cnccc23)c2ccccc21,.,0.631µM*,.,4.7%,.,.
CC(=O)[C@H]1CC[C@@H]2[C@]1(C)CC=C1[C@]23C=C[C@]2(C[C@H](O)CC[C@@]12C)[C@H](C(=O)O)[C@@H]3C(=O)O,4.6%[11.4 µM],.,.,.,.,.
CCOC(=O)c1ccc(NC(=O)CN2C(=O)C(C)SC(C)C2=O)cc1 (configuration not stated),-6.1%,0.8%,-8.3%,-1.8%,-20.5,17.9
N#Cc1c(N2C(=O)C3C4C=CC(C4)C3C2=O)sc2c1CCC2 (configuration not stated),-3.9%,17.8µM*,-12.4%,26.4%[38.3 µM],11.3,-6.8
Cc1ccccc1C(=O)NCCSc1ccccc1,-2.3%,-0.6%,20µM*,20.3%[38.3 µM],?,2.9
Cc1cccc(-c2nnnn2-c2cccc(C)c2)c1,.,4.47µM*,.,36.4%,.,.
O=C(NNC(=O)c1ccncc1)Nc1ccc([N+](=O)[O-])cc1,.,?,.,11.5%,.,.
CSc1ncc(Cl)c(C(=O)Nc2cccc(C)c2)n1,-8.5%,-5.3%,-18.2%,8.6%,5.4,7.9
Cc1cccc(CN2CCN(C(=O)c3ccccc3F)CC2)c1,-6.7%,?,5.4%,7.9%[38.3 µM],?,7.2
O=c1c(-c2ccc(F)c(F)c2)nc2cncnc2n1C1CC1,.,10.9%,.,-6.0%,.,.
COc1ccc(C(=O)CSc2nnc(-c3ccc(C)cc3)o2)cc1,1.2%,?,-10.9%,?,4.7,-3.6
COc1cc([N+](=O)[O-])ccc1NC(=O)CCCOc1cc(C)ccc1C,-3.6%,28.2µM*,-18.9%,17.2%,-13.8,-10.3
NNC(=O)c1[nH]c2ccc(Cl)cc2c1-c1ccccc1,.,1.12µM*,.,.,.,.
COC1=C(Nc2ccc(C)cc2)C(=O)c2ccccc2C1=O,-2.6%,5.01µM*,11.2µM*,30.1%,-8.8,.
COc1ccc(C(=O)/C=C/c2ccc(OC)c(CN3CCOCC3)c2)cc1,-3.7%,?,-20.7%,4.2%,-23.1,.
COc1ccccc1/C=C\C=N\n1c(-c2ccc(Cl)cc2)n[nH]c1=S,-1.0%,35.5µM*,12.6µM*,7.5%,27.5,.
COC(=O)c1ccc(COC(=O)c2ccc(-n3cnnn3)cc2)o1,0.5%,20µM*,-17.0%,20.8%[38.3 µM],-23.1,7.5
CCCCOCCCNC(=O)c1ccc2c(c1)OCO2,-14.4%,-0.6%,25.1µM*,-15.7%[38.3 µM],12.7,7.6
CCn1c(C)cc(/C=C2\NC(=O)N(Cc3ccc(Cl)cc3)C2=O)c1C,-10.3%,?,-17.9%,3.3%[38.3 µM],?,-0.1
CCc1ccc2c(c1)C(O)(CC(=O)c1cccs1)C(=O)N2 (configuration not stated),.,4.1%,.,4.5%,.,.
SMILES,ALOX12 inhib,ALDH1A1 block,HPGD block,IMPase Li inh,PNC inhibitor,IMPase cell inh
COc1cc(OC)c(Nc2cc(C)nc3ncnn23)cc1Cl,.,.,.,.,.,-0.8
C=CCNC1=C2C[C@@H](C)C[C@H](OC)[C@H](O)[C@@H](C)/C=C(\C)[C@H](OC(N)=O)[C@@H](OC)/C=C/C=C(\C)C(=O)NC(=CC1=O)C2=O,1.6%[0.00818 µM],-0.2%[13.5 µM],-8.8%,8.2%,.,.
CN1C(=S)N(c2cccnc2)C(=O)/C1=C\c1ccc(C(C)(C)C)cc1,.,7.08µM*,.,23.9%,.,.
C=CCn1c(NCCO)nc2sc3c(c2c1=O)CCC3,-5.6%,-2.7%,-7.3%,12.1%[38.3 µM],-113.6*,-0.1
COCCN=c1scc(-c2ccccc2)n1/N=C/c1c[nH]c2ccccc12,-4.7%,?,-17.4%,3.7%,-19.2,16.4
CCOC(=O)NC(N(O)c1cccc(Cl)c1)C(Cl)(Cl)Cl (configuration not stated),.,8.91µM*,.,.,.,.
CCOC(=O)c1ccccc1NC(=O)c1cc(S(=O)(=O)N2CCOCC2)ccc1F,0.1%,-4.3%,-3.8%,15.1%[38.3 µM],16.8,-5.6
CC(Sc1ccccn1)C(=O)Nc1ccc(S(N)(=O)=O)cc1 (configuration not stated),-6.1%,-0.8%,-19.7%,3.3%[38.3 µM],-107.5*,-6.0
COc1ccc(N(CN2C(=O)c3ccccc3C2=O)C(=O)C(C)C)cc1,0.8%,11.2µM*,-7.3%,6.6%[38.3 µM],?,3.8
CC(=O)Nc1ccc(N2C(=O)CC(N3CCSCC3)C2=O)cc1 (configuration not stated),.,?,.,-0.5%,.,.
NC(C(=O)O)c1cc(O)c(Cl)c(O)c1 (configuration not stated),.,14.4%,.,-0.3%,.,.
O=C(NCC1CCCO1)C(c1ccncc1)N(Cc1ccc(F)cc1)C(=O)CN1C(=O)c2ccccc2S1(=O)=O (configuration not stated),3.6%,12.6µM*,-2.7%,2.3%,13.6,.
COc1ccc(C(=O)Nc2cc3cc(Cl)ccc3oc2=O)cc1OC,.,.,.,.,.,-5.2
COc1ccc(C2CC(=O)N3CN(c4ccccc4F)CSC3=C2C#N)cc1OC (configuration not stated),-19.2%,7.08µM*,?,12.5%[38.3 µM],15.5,-14.2
COc1ccc2[nH]cc(CCNc3cc(-c4ccccc4OC)ncn3)c2c1,.,5.5%,.,2.2%,.,.
COc1cc2c(=O)n(Cc3ccccc3)c(=O)n(CC(=O)NCc3ccco3)c2cc1OC,2.2%,1.41µM*,?,12.1%[38.3 µM],-28.7,-2.2
COc1cc2c3c(c1)C(C)=CC(C)(C)N3C(=O)C2=O,.,3.55µM*,.,12.5%,.,.
Cn1c(=O)c2c(nc(CN3CCCCC3)n2CCc2ccccc2)n(C)c1=O,0.0%,?,-4.4%,-3.4%[38.3 µM],-17.8,1.5
NC1=NC(c2cccc(Cl)c2)n2c(nc3ccccc32)N1 (configuration not stated),.,.,.,.,.,-5.8
O=c1c(-c2cccc(Cl)c2)nc2cncnc2n1Cc1ccccc1,.,?,.,2.5%,.,.
CCOC(=O)c1sc(=S)sc1SCc1cccc(C(F)(F)F)c1,-4.5%,?,28.2µM*,33.7%[38.3 µM],?,9.7
